Measured values: PubChem BioAssay AID1259420 (Broad Institute, 2018)
“And” between values parts separate entries of the source, which are not always exact repeats. Equal values may be shown once. Screen size: about 1,000 compounds; about 250 (25%) were called active. Not shown: some 31% with an inconclusive outcome. These entries were drawn from the full list. Measured potencies and affinities stand elsewhere. Values without a mark were called inactive. The rule behind the calls is not given here. Bridge positions count the residues as written; N and C are the ends. Square brackets hold non-standard residues; d marks the D form. Peptide text beside a SMILES is read from it. * marks the point of attachment. ξ: configuration not given here. Heptanoyl(6-Me) = CC(C)CCCCC(=O)*; ξDab = NCCC(N)C(=O)O; ξT = CC(O)C(N)C(=O)O

Test: compound activity on host-cell Toxoplasma growth – dose response (AID 1259420);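 note: host cells were HeLa; final incubation lasted 72 hours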
Settings: Toxoplasma gondii growth in host cells, no IFN-gamma

SMILES: CCN(CC)CCOC(=O)C(c1ccccc1)C1CCCCC1 (configuration not stated)
- max activity (at 19.5 µM unless noted): 16.1% [at 10 µM]

SMILES: COc1ccc(Cc2nnc(NC(=O)CC(C)C)s2)cc1
- max activity (at 19.5 µM unless noted): 16.7% [at 10 µM]

SMILES: COCC12CCCOC1CCN(S(=O)(=O)c1cn(C)cn1)C2 (configuration not stated)
- max activity (at 19.5 µM unless noted): -11.3% [at 2.6 µM]

SMILES: CC(C)C#Cc1ccc([C@@H]2[C@@H](CO)N3C(=O)CN(S(=O)(=O)c4ccccc4)C[C@H]23)cc1
- max activity (at 19.5 µM unless noted): 8.39%

SMILES: Cc1ccc(S(=O)(=O)N2CC[C@@H]3[C@H](CO)Nc4ccc(-c5cccc(C(=O)N(C)C)c5)cc4[C@@H]32)cc1
- max activity (at 19.5 µM unless noted): 15.5%

SMILES: O=C(C[C@H]1CC[C@@H]2[C@H](COC[C@H](O)CN2C(=O)c2cc(Cl)cc(Cl)c2)O1)N1CCc2ccccc2C1
- max activity (at 19.5 µM unless noted): 6.12% [at 2.6 µM]

SMILES: c1ccc(-c2ccc([C@H]3[C@H]4CNC[C@@H]3N4Cc3cc(-c4ccccc4)on3)cc2)cc1
- max activity (at 19.5 µM unless noted): 21.8% [at 21 µM]

SMILES: COc1ccc(S(=O)(=O)N(C)C[C@H]2Oc3c(NC(=O)c4nc5ccccc5s4)cccc3C(=O)N([C@@H](C)CO)C[C@H]2C)cc1
- max activity (at 19.5 µM unless noted): 5.87% [at 5 µM]

SMILES: Cc1ccc(S(=O)(=O)Nc2ccc3c(c2)C(=O)N([C@@H](C)CO)C[C@H](C)[C@H](CN(C)Cc2ccc(C(F)(F)F)cc2)O3)cc1
- max activity (at 19.5 µM unless noted): 18.3%

SMILES: OC[C@@H]1[C@@H](c2ccc(-c3cccc(F)c3)cc2)[C@@H]2CN(Cc3cncnc3)CCCCN12
- max activity (at 1.2 µM): -7.4%
- max activity (at 19.5 µM): 16.1%

SMILES: Cc1ccc(CN2CC[C@H]3CO[C@@H](CNC(=O)C4CC4)[C@@H]3C2)cc1
- max activity (at 19.5 µM unless noted): -26.4% [at 10 µM]

SMILES: CC(C)CCCCC(=O)NC(CCN)C(=O)NC(C(=O)NC(CCN)C(=O)NC1CCNC(=O)C(C(C)O)NC(=O)C(CCN)NC(=O)C(CCN)NC(=O)[C@H](CC(C)C)NC(=O)[C@@H](CC(C)C)NC(=O)C(CCN)NC1=O)C(C)O (stereo partly drawn) ({Heptanoyl(6-Me)}-[ξDab][ξT][ξDab][ξDab][ξDab][dL]L[ξDab][ξDab][ξT]; lactam 4-C)
- max activity (at 19.5 µM unless noted): -5.41% [at 2.6 µM]

SMILES: O=C(C1CCCCC1)N1[C@@H](CO)[C@@H]2c3ccccc3N(S(=O)(=O)c3ccccc3)C[C@@H]21
- max activity (at 19.5 µM unless noted): 7.57%

SMILES: O=C(NC1CCCC1)N1[C@@H]2CNC[C@H]1C2c1ccc(-c2cccnc2)cc1 (some centres not stated)
- max activity (at 19.5 µM unless noted): -14.9% [at 10 µM]

SMILES: CN(C)C(=O)c1cccc(-c2ccc3c(c2)[C@@H]2[C@@H](CCN2C(=O)Cc2ccccc2)[C@H](CO)N3)c1
- max activity (at 19.5 µM unless noted): 13.7% [at 21 µM]

SMILES: CN(C)C(=O)c1cccc(-c2ccc3c(c2)[C@H]2[C@H](CCN2C(=O)Cc2ccccc2)[C@@H](CO)N3)c1
- max activity (at 19.5 µM unless noted): -6.17% [at 10 µM]

SMILES: O=C(Cc1cccnc1)N1CC(=O)N2[C@@H](CO)[C@H](c3ccc(C#CC4CCCCC4)cc3)[C@@H]2C1
- max activity (at 19.5 µM unless noted): -4.29% [at 10 µM]

SMILES: CC(C)NC(=O)N1CC(=O)N2[C@H](C1)[C@@H](c1ccc(/C=C/c3ccccc3)cc1)[C@@H]2CO
- max activity (at 19.5 µM unless noted): 11.9% [at 5 µM]

SMILES: CN(C)C(=O)c1cc2c(nc1NCC1CC1)CCN(Cc1ccccn1)CC2
- max activity (at 19.5 µM unless noted): -6.11% [at 10 µM]

SMILES: CC(C)CN(C[C@@H](O)[C@H](Cc1ccccc1)NC(=O)O[C@H]1CO[C@H]2OCC[C@H]21)S(=O)(=O)c1ccc(N)cc1
- max activity (at 19.5 µM unless noted): 6.05% [at 1.2 µM]

SMILES: O=C(C1CC1)N1C[C@@H]2N[C@H](C1)C2c1ccc(/C=C/c2ccccc2)cc1 (some centres not stated)
- max activity (at 19.5 µM unless noted): 27.3%

SMILES: COc1ccccc1-c1ccc(C2[C@@H]3CN(C(=O)c4ccncc4)C[C@H]2N3)cc1 (some centres not stated)
- max activity (at 19.5 µM unless noted): -11% [at 5 µM]

SMILES: COc1ccc(-c2ccc(C3[C@@H]4CN(C(=O)c5cnccn5)C[C@H]3N4)cc2)cc1 (some centres not stated)
- max activity (at 19.5 µM unless noted): 19.9%

SMILES: Cc1csc([C@H]2C[C@H]3CCN(C(=O)c4cnccn4)C[C@@H]3O2)n1
- max activity (at 19.5 µM unless noted): -12.1%

SMILES: CC(C)CNC(=O)c1cc(-c2ccn(CC3CC3)n2)n2ccccc12
- max activity (at 19.5 µM unless noted): 21.6%

SMILES: Cc1ccc(S(=O)(=O)N2CCC3(CC2)OC(C(=O)N(C)C)Cn2ccnc23)cc1 (configuration not stated)
- max activity (at 19.5 µM unless noted): -17%

SMILES: O=C(NC1CCCC1)N1CC[C@H]2CN(Cc3cccc(Cl)c3)S(=O)(=O)[C@@H]2CC1
- max activity (at 19.5 µM unless noted): -17.4%

SMILES: CN(C)C(=O)CN1C[C@@H]2CCN(C(=O)Nc3ccccc3Cl)CC[C@H]2S1(=O)=O
- max activity (at 19.5 µM unless noted): 7.52% [at 2.6 µM]

SMILES: CC(C)n1c(C(=O)N2CCN(c3ccncc3)CC2)cc2c1c1ccccc1n2C
- max activity (at 19.5 µM unless noted): 37.4%

SMILES: COc1ccccc1C#Cc1ccc([C@@H]2[C@H](CO)N3CCCCN(C(=O)C4CCC4)C[C@@H]23)cc1
- max activity (at 19.5 µM unless noted): 17.3%

SMILES: CS(=O)(=O)N1CCO[C@@H]2CN(C(=O)Cc3ccccn3)CC[C@H]2C1
- max activity (at 19.5 µM unless noted): -18.9% [at 1.2 µM]

SMILES: Cn1c([N+](=O)[O-])cnc1COC(N)=O
- max activity (at 19.5 µM unless noted): -13.4% [at 0.6 µM]

SMILES: N#C[C@H]1N[C@@H](CO)[C@@H]1c1ccc(C#CC2CCCCC2)cc1
- max activity (at 19.5 µM unless noted): 28% [at 21 µM]

SMILES: C=CC[C@@H]1CC=C[C@@H](C)N1C(=O)CCn1c(C)cc(C)nc1=O
- max activity (at 0.16 µM): 10.8%
- max activity (at 10 µM): -10.5%

SMILES: Oc1[nH]c2ccccc2c1N=Nc1nc(Nc2ccccc2)nc(N2CCOCC2)n1
- max activity (at 19.5 µM unless noted): -17.4% [at 5 µM]

SMILES: COc1cccc(-c2ccc3c(c2)[C@H]2[C@H](CCN2S(=O)(=O)c2ccccc2F)[C@H](CO)N3)c1
- max activity (at 19.5 µM unless noted): 10%

SMILES: O=C(c1cnccn1)N1CC(=O)N2[C@H](C1)[C@H](c1ccc(/C=C/c3ccccc3)cc1)[C@@H]2CO
- max activity (at 19.5 µM unless noted): 11.5% [at 0.16 µM]

SMILES: O=S1(=O)c2ccccc2OCC2(CCN(Cc3ccc(F)cc3)CC2)CN1CC1CC1
- max activity (at 19.5 µM unless noted): 28.5%

SMILES: COCC#Cc1ccc([C@H]2[C@H](CO)N3CCCCN(C(=O)NC4CCCC4)C[C@@H]23)cc1
- max activity (at 19.5 µM unless noted): -13.1% [at 10 µM]

SMILES: O=C(Nc1ccc2c(c1)OCO2)N1C[C@@H]2N[C@H](C1)C2c1ccc(C=Cc2ccccc2)cc1 (some centres not stated)
- max activity (at 19.5 µM unless noted): 38% [at 10 µM]

SMILES: CN1C(=O)c2cc(NC(=O)c3cccc(F)c3)ccc2OC[C@H]2O[C@@H](CC(=O)NCC3CCCCC3)CC[C@H]21
- max activity (at 0.16 µM): 4.44%
- max activity (at 5 µM): -19.3%
- max activity (at 19.5 µM): -5.09%

SMILES: CN1C(=O)c2cc(NC(=O)c3cccc(F)c3)ccc2OC[C@@H]2O[C@@H](CC(=O)NCC3CCCCC3)CC[C@@H]21
- max activity (at 19.5 µM unless noted): -20.9% [at 2.6 µM]

SMILES: CN1C(=O)c2cc(NC(=O)c3cccc(F)c3)ccc2OC[C@H]2O[C@@H](CC(=O)NCC3CCCCC3)CC[C@@H]21
- max activity (at 19.5 µM unless noted): -18% [at 2.6 µM]

SMILES: CN1C(=O)c2cc(NC(=O)c3cccc(F)c3)ccc2OC[C@@H]2O[C@H](CC(=O)NCC3CCCCC3)CC[C@@H]21
- max activity (at 19.5 µM unless noted): -23.6% [at 10 µM]

SMILES: CC(C)c1cccc(NC(=O)C[C@H]2CC[C@H]3[C@@H](COc4ccc(NS(=O)(=O)c5ccccc5Cl)cc4C(=O)N3C)O2)c1
- max activity (at 19.5 µM unless noted): -22.8% [at 10 µM]

SMILES: COc1cccc(C(=O)Nc2ccc3c(c2)C(=O)N(C)[C@H]2CC[C@@H](CC(=O)N[C@@H](C)c4ccccc4)O[C@H]2CO3)c1
- max activity (at 19.5 µM unless noted): 8.03% [at 0.3 µM]

SMILES: Cc1ccccc1S(=O)(=O)N1CCCCN2[C@H](CO)[C@H](c3ccc(C#CCN(C)C)cc3)[C@@H]2C1
- max activity (at 19.5 µM unless noted): -9.35% [at 10 µM]

SMILES: Cc1ccccc1-c1ccc(C2[C@@H]3CN(C(=O)C4CCOCC4)C[C@H]2N3)cc1 (some centres not stated)
- max activity (at 0.6 µM): -10.3%
- max activity (at 5 µM): -5.78%

SMILES: C1=C(c2ccccc2)CC(c2ccccc2)=NN=C1c1ccccc1
- max activity (at 19.5 µM unless noted): -9.17% [at 10 µM]

SMILES: O=S(=O)(c1ccccc1)N1CCCCN2[C@H](CO)[C@@H](c3ccc(C#CC4CCCC4)cc3)[C@@H]2C1
- max activity (at 19.5 µM unless noted): 39.2%

SMILES: O=S(=O)(c1ccccc1)N1CCCCN2[C@H](C1)[C@@H](c1ccc(C#CC3CCCC3)cc1)[C@@H]2CO
- max activity (at 19.5 µM unless noted): 22.5%

SMILES: O=S(=O)(c1ccccc1)N1CCCCN2[C@@H](CO)[C@@H](c3ccc(C#CC4CCCC4)cc3)[C@@H]2C1
- max activity (at 19.5 µM unless noted): 18.8% [at 10 µM]

SMILES: COc1cccc(S(=O)(=O)N2CCCCN3[C@H](CO)[C@@H](c4ccc(C#CCC(C)C)cc4)[C@@H]3C2)c1
- max activity (at 19.5 µM unless noted): -24.9% [at 0.038 µM]

SMILES: COc1cccc(S(=O)(=O)N2CCCCN3[C@H](CO)[C@H](c4ccc(C#CCC(C)C)cc4)[C@@H]3C2)c1
- max activity (at 0.038 µM): -25.2%
- max activity (at 19.5 µM): -36.4%

SMILES: COc1cccc(S(=O)(=O)N2CCCCN3[C@@H](CO)[C@H](c4ccc(C#CCC(C)C)cc4)[C@@H]3C2)c1
- max activity (at 19.5 µM unless noted): -27.2% [at 0.3 µM]

SMILES: COc1cccc(S(=O)(=O)N2CCCCN3[C@H](C2)[C@@H](c2ccc(C#CCC(C)C)cc2)[C@@H]3CO)c1
- max activity (at 19.5 µM unless noted): -34.5% and -29.4%

SMILES: CNCCCC12CCC(c3ccccc31)c1ccccc12
- max activity (at 19.5 µM unless noted): 17.3%

SMILES: CCC(=O)N1CC(=O)N2[C@H](C1)[C@H](c1ccc(C#CCC(C)C)cc1)[C@@H]2CO
- max activity (at 19.5 µM unless noted): -9.55% [at 5 µM]

SMILES: O=C(NC1CCCC1)N1CC(=O)N2[C@H](CO)[C@H](c3ccc(C4=CCCCC4)cc3)[C@@H]2C1
- max activity (at 19.5 µM unless noted): 10.5% [at 0.6 µM]

SMILES: CS(=O)(=O)N1CC(=O)N2[C@H](CO)[C@@H](c3ccc(C#CCC4CCCC4)cc3)[C@H]2C1
- max activity (at 19.5 µM unless noted): 17.7% [at 21 µM]

SMILES: COC(=O)C[C@H]1CC[C@@H]2[C@@H](COc3ccc(NC(=O)Nc4cccc(C#N)c4)cc3C(=O)N2C)O1
- max activity (at 19.5 µM unless noted): 32.3% and 6.8%
